We go through 20 compounds from PubChem BioAssay.

Assay [1] in a line: antimalarial activity against Dd2 strain (AID 2302;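 active means growth inhibition above 50% at the single 2 µM test dose, taken to imply half-maximal potency below 2 µM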;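 further: 0% = DMSO untreated growth and 100% = chloroquine plus artemisinin killed control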). The conditions noted are these: P. falciparum Dd2 in RBCs, LDH growth readout, 72 h; at 2 µM; stronger effect = higher value.
Assay [2] is described as follows: HepG2 cytotoxicity, primary screen, cytotoxicity control for P. falciparum antimalarial project, cell-based, ATP luminescence (AID 2303;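 active means inhibition above 50%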;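 further: 0% = DMSO wells and 100% = digitonin-killed cells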). The conditions noted are these: HepG2 viability, 24-48 h, at 10 µM, stronger effect = higher value.
Assay [3] has as its target L-lactate dehydrogenase (Plasmodium falciparum (isolate CDC / Honduras)) (UniProt Q27743). As to the kind of experiment: PfLDH activity inhibition – cell lysate, 3D7 strain, counter-screen for P. falciparum growth inhibition project (AID 2304).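 Further: 0% = vehicle and 100% = reference inhibitor.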 The conditions noted are these: P. falciparum 3D7 crude extract, LDH APAD/NBT absorbance; at 2 µM; stronger effect = higher value. Background: A counterscreen serves to expose hits that act by an unwanted route or on another target.

Assay [4] is described as follows: inhibition of 3D7 malaria parasite growth – strain 3D7 (AID 2306).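 Further: 0% = DMSO wells and 100% = chloroquine plus artemisinin control wells.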 As to conditions: P. falciparum 3D7 erythrocytic growth, LDH absorbance, 72 h; at 2 µM; stronger effect = higher value.
Assay [5] has as its target Calcium-dependent protein kinase 1 (Plasmodium falciparum (isolate 3D7)) (UniProt P62344). The assay can be described thus: PfCDPK1 kinase inhibitors, biochemical, TCAMS library (AID 1159585; cut-off not given, nearly all actives have IC50 up to about 0.98 µM;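 further: inhibitors leave more ATP so luminescence rises with inhibition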). As to conditions: recombinant PfCDPK1, Kinase-Glo ATP depletion luminescence. Background: In Kinase-Glo more light means more ATP remaining.
For assay [6], the target named is Plasmodium falciparum protein kinase 6 (PK6, PF3D7_1337100) (UniProt Q8IDW1). The assay can be described thus: PfPK6 kinase inhibitors, biochemical, TCAMS library (AID 1159586). The conditions noted are these: recombinant PfPK6, Kinase-Glo ATP depletion luminescence.
Sequence of Plasmodium falciparum protein kinase 6 (PK6, PF3D7_1337100) (Q8IDW1 1-305): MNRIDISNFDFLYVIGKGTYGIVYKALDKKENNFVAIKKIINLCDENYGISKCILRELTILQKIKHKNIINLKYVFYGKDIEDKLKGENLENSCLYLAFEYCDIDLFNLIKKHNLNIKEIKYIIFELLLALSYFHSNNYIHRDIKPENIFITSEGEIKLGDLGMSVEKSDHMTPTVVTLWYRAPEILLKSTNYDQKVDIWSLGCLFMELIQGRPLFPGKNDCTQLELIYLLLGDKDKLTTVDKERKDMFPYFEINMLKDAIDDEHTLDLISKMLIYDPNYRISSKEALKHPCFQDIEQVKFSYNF
In assay [7] the target is Protein kinase 7 (PK7), Plasmodium falciparum 3D7 (PF3D7_0213400) (UniProt Q7YTF7). The assay can be described thus: inhibition of Plasmodium PK7 catalytic activity – biochemical, TCAMS antimalarial set, Kinase-Glo luminescence (AID 1159587). As to conditions: recombinant PfPK7, Kinase-Glo ATP depletion luminescence.
Sequence of Protein kinase 7 (PK7), Plasmodium falciparum 3D7 (PF3D7_0213400) (Q7YTF7 1-343): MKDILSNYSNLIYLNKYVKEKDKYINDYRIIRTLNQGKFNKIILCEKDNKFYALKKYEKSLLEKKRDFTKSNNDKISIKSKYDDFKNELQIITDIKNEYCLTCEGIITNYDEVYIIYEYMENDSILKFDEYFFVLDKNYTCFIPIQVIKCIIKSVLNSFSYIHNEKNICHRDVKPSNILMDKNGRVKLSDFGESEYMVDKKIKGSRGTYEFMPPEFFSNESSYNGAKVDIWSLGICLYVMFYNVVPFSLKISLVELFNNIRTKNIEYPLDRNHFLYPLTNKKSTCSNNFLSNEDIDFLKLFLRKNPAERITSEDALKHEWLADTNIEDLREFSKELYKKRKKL
Assay [8] addresses Calcium-dependent protein kinase 4 (Plasmodium falciparum (isolate 3D7)) (UniProt Q8IBS5). As to the kind of experiment: PfCDPK4 kinase inhibitors, biochemical, TCAMS library (AID 1159588; cut-off not given, nearly all actives have IC50 up to about 0.91 µM). As to conditions: recombinant PfCDPK4, Kinase-Glo ATP depletion luminescence.

SMILES strings stand for the structures. A number with no mark means an inactive call. For some of these results: Measured potencies and affinities stand elsewhere. Active and inactive are the calls of the source. Unless noted, how the calls were made is not given here.

Sequence of Calcium-dependent protein kinase 1 (Plasmodium falciparum (isolate 3D7)) (P62344 whole entry, looked up): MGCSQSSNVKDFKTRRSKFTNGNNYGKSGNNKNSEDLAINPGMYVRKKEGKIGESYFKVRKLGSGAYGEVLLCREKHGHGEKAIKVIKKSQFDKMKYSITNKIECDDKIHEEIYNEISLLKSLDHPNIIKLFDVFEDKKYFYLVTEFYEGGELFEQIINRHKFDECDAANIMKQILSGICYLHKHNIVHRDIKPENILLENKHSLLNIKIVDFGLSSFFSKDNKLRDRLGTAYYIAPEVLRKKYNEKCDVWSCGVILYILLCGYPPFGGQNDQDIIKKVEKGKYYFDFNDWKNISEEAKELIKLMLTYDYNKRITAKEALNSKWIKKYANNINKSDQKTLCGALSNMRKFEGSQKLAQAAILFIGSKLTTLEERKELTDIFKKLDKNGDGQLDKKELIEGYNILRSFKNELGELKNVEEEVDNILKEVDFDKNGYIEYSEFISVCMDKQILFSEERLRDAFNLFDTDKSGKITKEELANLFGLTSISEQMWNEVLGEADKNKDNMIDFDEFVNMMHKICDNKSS
Sequence of Calcium-dependent protein kinase 4 (Plasmodium falciparum (isolate 3D7)) (Q8IBS5 whole entry, looked up): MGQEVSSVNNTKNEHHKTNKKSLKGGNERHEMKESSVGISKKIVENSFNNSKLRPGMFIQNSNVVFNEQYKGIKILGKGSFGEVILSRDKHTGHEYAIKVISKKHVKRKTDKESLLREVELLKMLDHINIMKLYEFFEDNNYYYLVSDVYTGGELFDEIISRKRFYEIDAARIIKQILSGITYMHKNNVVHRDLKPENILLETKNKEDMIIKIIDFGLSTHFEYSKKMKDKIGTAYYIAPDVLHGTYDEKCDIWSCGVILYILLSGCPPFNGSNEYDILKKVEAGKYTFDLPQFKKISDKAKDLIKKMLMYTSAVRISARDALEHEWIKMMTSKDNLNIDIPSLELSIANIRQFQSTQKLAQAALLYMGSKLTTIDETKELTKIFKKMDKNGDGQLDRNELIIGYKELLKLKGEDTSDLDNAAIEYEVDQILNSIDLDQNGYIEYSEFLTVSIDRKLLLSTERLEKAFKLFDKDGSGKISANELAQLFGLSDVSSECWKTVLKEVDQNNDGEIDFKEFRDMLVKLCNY
Sequence of L-lactate dehydrogenase (Plasmodium falciparum (isolate CDC / Honduras)) (Q27743 whole entry, looked up): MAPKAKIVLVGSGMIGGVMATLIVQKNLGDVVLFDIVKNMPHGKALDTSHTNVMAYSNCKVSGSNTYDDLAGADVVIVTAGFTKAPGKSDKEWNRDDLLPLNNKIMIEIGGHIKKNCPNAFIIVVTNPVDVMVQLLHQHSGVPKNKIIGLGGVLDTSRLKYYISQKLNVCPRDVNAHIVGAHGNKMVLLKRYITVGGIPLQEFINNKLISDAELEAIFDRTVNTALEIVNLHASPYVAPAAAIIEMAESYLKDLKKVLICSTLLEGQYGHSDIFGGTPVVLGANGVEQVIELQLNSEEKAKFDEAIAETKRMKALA

As to `Cc1ccc(Cn2ncc(N3CCNCC3)c(Cl)c2=O)cc1NC(=O)Nc1ccc(-c2ccccc2)cc1`, the figures for the growth inhibition in assay [1] and in assay [4] were 30% and 90% (active), respectively. Besides, the inhibition (in general, the drop in the measured response relative to a control, in per cent) in assay [2] was 56% (active); in assay [3], 6%. The outcome in assay [5], in assay [6], in assay [7] and in assay [8] was inactive.

For `O=C(/C=C/c1ccc(Cl)c(Cl)c1)NCCCCCN1CCCN(C(=S)Nc2cccc(Cl)c2)CC1`, the values for the growth inhibition in assay [1] and in assay [4] were 7% and 93% (active), respectively. The values for the inhibition in assay [2] and in assay [3] were 19% and 0%, respectively. Besides, the result in assay [5], in assay [6], in assay [7] and in assay [8] was inactive.

For `CC(C)COc1ccc(Cl)cc1Cc1ccc(-c2nc3c(F)c(F)ccc3[nH]2)o1`, the growth inhibition in assay [1] was 85% (active); in assay [4] it was 94% (active). For the same compound, the inhibition in assay [2] was 26%; in assay [3], -1%. The outcome in assay [5], in assay [6], in assay [7] and in assay [8] was inactive.

With `Cc1nc(-c2nc(NCCc3c(C)noc3C)ncc2-c2ccsc2)sc1C`, the results for the growth inhibition in assay [1] and in assay [4] were 85% (active) and 87% (active), respectively. The inhibition in assay [2] is 12%; in assay [3], -2%. Also, the outcome in assay [5], in assay [6], in assay [7] and in assay [8] was inactive.

For the compound `CCc1sc(N2CCN(C)CC2)nc1C(=O)Nc1ccc(F)cc1C(F)(F)F`, the values for the growth inhibition in assay [1] and in assay [4] were 98% (active) and 101% (active), respectively. In addition, the values for the inhibition in assay [2] and in assay [3] were -1% and 5%, respectively. Besides, the outcome in assay [5], in assay [6], in assay [7] and in assay [8] was inactive.

`CC(C)(C)n1nnnc1C(c1cccnc1)N(Cc1ccccc1)Cc1ccc(Cl)cc1` (stereo not given): the results for the growth inhibition in assay [1] and in assay [4] were 17% and 96% (active), respectively. Further, the inhibition in assay [2] was 0%; in assay [3] it was -1%. The result in assay [5], in assay [6], in assay [7] and in assay [8] was inactive.

As for `CC(C)(C)c1ccc(NC(=O)c2ccc(CN3CCCN(Cc4ccc(F)cc4)CC3)cc2)cc1`, the results for the growth inhibition in assay [1] and in assay [4] were 7% and 87% (active), respectively. Also, the results for the inhibition in assay [2] and in assay [3] were 55% (active) and -1%, respectively. The outcome in assay [5], in assay [6], in assay [7] and in assay [8] was inactive.

For `COc1ccc(CNc2cc(C)nc3sc4c(c23)CCC2(C4)OCCO2)cc1`, the values for the growth inhibition in assay [1] and in assay [4] were 2% and 96% (active), respectively. The values for the inhibition in assay [2] and in assay [3] were 4% and -7%, respectively. The outcome in assay [5], in assay [6], in assay [7] and in assay [8] was inactive.

As for `C=CC(=O)Nc1ccc(Cl)cc1C(O)c1ccccc1` (stereo not given), the growth inhibition in assay [1] is 5%; in assay [4] it was 100% (active). Also, the results for the inhibition in assay [2] and in assay [3] were -5% and 0%, respectively. For the same compound, the result in assay [5], in assay [6], in assay [7] and in assay [8] was inactive.

For the compound `CCOC(=O)c1ccc(-c2cnoc2-c2cc(CC)c(OC)cc2O)o1`, the growth inhibition was 97% (active) in assay [1] and 101% (active) in assay [4]. The inhibition in assay [2] was 12%; in assay [3], 1%. Also, the outcome in assay [5], in assay [6], in assay [7] and in assay [8] was inactive.

As to `CCn1c(-c2nonc2N)nc2cnc(Oc3cccc(NC(=O)c4ccc(OCCN5CCCCC5)cc4)c3)cc21`, the growth inhibition in assay [1] was 7%; in assay [4], 98% (active). The inhibition in assay [2] is 16%; in assay [3] it was -1%. Besides, the outcome in assay [5], in assay [6], in assay [7] and in assay [8] was inactive.

As for `CN1CCN(Cc2cccc(-c3ccc4c(Nc5ccc(Oc6cccnc6)cc5)ccnc4c3)c2)CC1`, the growth inhibition in assay [1] and in assay [4] was 100% (active) in each case. Also, the inhibition in assay [2] is 15%; in assay [3] it was 0%. Further, the result in assay [5], in assay [6], in assay [7] and in assay [8] was inactive.

As for `C[C@@H](COc1ccc(-c2ccccc2)cc1)CON1C(N)=NC(N)=NC1(C)C`, the growth inhibition in assay [1] and in assay [4] was 96% (active) throughout. The inhibition in assay [2] is 62% (active); in assay [3] it was 3%. Besides, the result in assay [5], in assay [6], in assay [7] and in assay [8] was inactive.

Regarding `COc1cc(Cc2cnc(N)nc2N)ccc1OCc1ccc(-c2ccccc2C#N)cc1`, the growth inhibition in assay [1] is 3%; in assay [4], 93% (active). The inhibition in assay [2] is 32%; in assay [3], 6%. Moreover, the result in assay [5], in assay [6], in assay [7] and in assay [8] was inactive.

With `CN1CCC(OC(=O)c2cc3cc(-c4ccccc4)ccc3n2S(=O)(=O)c2ccccc2)CC1`, the results for the growth inhibition in assay [1] and in assay [4] were 10% and 88% (active), respectively. Further, the inhibition in assay [2] was 31%; in assay [3] it was -5%. In addition, the outcome in assay [5], in assay [6], in assay [7] and in assay [8] was inactive.

For the compound `c1ccc(Nc2nc(-c3ccccn3)cs2)nc1`, the growth inhibition in assay [1] is 93% (active); in assay [4] it was 87% (active). The values for the inhibition in assay [2] and in assay [3] were 45% and 2%, respectively. In addition, the result in assay [5], in assay [6], in assay [7] and in assay [8] was inactive.

Turning to `C=CCc1cc(Br)ccc1OCCCOc1c(N)nc(N)nc1N`, the results for the growth inhibition in assay [1] and in assay [4] were 0% and 92% (active), respectively. Further, the inhibition was 47% in assay [2] and 4% in assay [3]. The result in assay [5], in assay [6], in assay [7] and in assay [8] was inactive.

`CC(C)N=C(N)NN=Cc1ccc(Cl)c(Cl)c1`: the growth inhibition in assay [1] is 12%; in assay [4] it was 101% (active). The inhibition is -8% in assay [2] and -2% in assay [3]. The result in assay [5], in assay [6], in assay [7] and in assay [8] was inactive.

In the case of `COc1ccc(-c2c(C(F)(F)F)nn(C)c2NC(=O)Nc2ccc(F)cc2F)cc1`, the growth inhibition in assay [1] was 99% (active); in assay [4], 101% (active). Further, the inhibition was 8% in assay [2] and -4% in assay [3]. Also, the outcome in assay [5], in assay [6], in assay [7] and in assay [8] was inactive.

Take `O=C(c1cc(-c2cccs2)[nH]n1)N1CCN(S(=O)(=O)c2ccc(Br)cc2)CC1`: the growth inhibition in assay [1] was 95% (active); in assay [4], 93% (active). Moreover, the inhibition in assay [2] was -6%; in assay [3], 3%. Further, the result in assay [5], in assay [6], in assay [7] and in assay [8] was inactive.
